Experimental data reported in PubChem BioAssay (EPA / NIEHS).
Where a structure was tested more than once in an assay, its records may differ in their call. The source made the active and inactive calls. Rule for the calls: active = hit-call score of the fitted dose curve at least 0.9, where 1 is the maximum; inactive = score below 0.9.

Tests used:
[1] = ATG_Ets_CIS: Attagene CIS-FACTORIAL HepG2 Assay for human Erythroblast Transformation Specific (ETS) (AID 2282941); conditions: HepG2 ETS cis-reporter transcription, actives raise or lower the signal
Procedure, shortened: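 HepG2 cells transfected with multiple cis-regulated reporter units measuring endogenous ETS-driven transcription, 24 h after dosing. Reporter mRNA quantified by RT-PCR with capillary electrophoresis; bidirectional fit relative to DMSO.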

[2] = target: Hepatocyte nuclear factor 3-beta (Homo sapiens) (UniProt Q9Y261); test: ATG_FoxA2_CIS: Attagene CIS-FACTORIAL HepG2 Assay for human Forkhead box A2 (FOXA2) (AID 2282942); conditions: HepG2 cis-reporter transcription factor activity, 24 h; actives raise or lower the signal
Procedure, shortened: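 Multiplexed cis-element reporter assay in transiently transfected HepG2. Twenty-four hours post-dosing, RNA was reverse-transcribed, amplified, FAM-labelled, HpaI-digested and separated by CE. Activity gain or loss relative to DMSO.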

[3] = ATG_FoxO_CIS: Attagene CIS-FACTORIAL HepG2 Assay for human Forkhead box O (FoxO) (AID 2282943); conditions: HepG2 Attagene cis-reporter, FoxO element, mRNA; actives raise or lower the signal
Procedure, shortened: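 Endogenous transcription factor activity read from multiplexed cis-promoter reporter transcripts in transiently transfected HepG2, 24 h after dosing. Reporter RNA measured via RT-PCR plus capillary electrophoresis of FAM-labeled products; gain or loss relative to DMSO.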

[4] = ATG_GATA_CIS: Attagene CIS-FACTORIAL HepG2 Assay for human GATA Binding Protein (AID 2282944); conditions: HepG2 GATA cis-element reporter, Attagene multiplex mRNA; actives raise or lower the signal
Procedure, shortened: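 Transfected cis-reporter HepG2 cells were treated with chemicals for 24 hours. Total RNA was then converted to cDNA, amplified with reporter-specific primers and analysed by fluorescent capillary electrophoresis, using DMSO-treated wells as baseline.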

[5] = ATG_GLI_CIS: Attagene CIS-FACTORIAL HepG2 Assay for human Zinc Finger Protein GLI1 (AID 2282945); conditions: HepG2, Attagene cis-factorial reporter mRNA, GLI element; actives raise or lower the signal
Procedure, shortened: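 Bidirectional curve fits relative to DMSO, using reporter mRNA levels from RT-PCR plus capillary electrophoresis. Cells were HepG2 transiently carrying cis-regulated reporter constructs, harvested 24 h after dosing.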

[6] = ATG_ISRE_CIS: Attagene CIS-FACTORIAL HepG2 Assay for human Interferon Regulatory Factor 1 (IRF1) binding to an Interferon-Stimulated Response Element (ISRE) (AID 2282948); conditions: HepG2 ISRE cis-reporter (Attagene), mRNA transcription readout; actives raise or lower the signal
Procedure, shortened: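 Transiently transfected HepG2 cells carrying cis-element reporter units, dosed 24 hours. Reporter mRNA quantified by RT-PCR, fluorescent primer extension, HpaI digestion and capillary electrophoresis. Bidirectional fitting relative to DMSO.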

[7] = ATG_M_32_CIS: Attagene CIS-FACTORIAL HepG2 Assay for M32 Transcription Factor (Internal Marker) (AID 2282949); conditions: HepG2 Attagene cis-factorial M32 reporter, mRNA; actives raise or lower the signal;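 note: background control marker of the multiplexed CIS panel rather than a real target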
Procedure, shortened: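 Fluorescent capillary electrophoresis peaks of HpaI-digested, FAM-labelled RT-PCR reporter products give the signal. Source: transiently transfected human liver HepG2 cells, 24 h after chemical dosing; bidirectional fitting against DMSO.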

[8] = ATG_M_06_CIS: Attagene CIS-FACTORIAL HepG2 Assay for M06 Transcription Factor (Internal Marker) (AID 2282950); conditions: HepG2 Attagene CIS-FACTORIAL M06 internal marker reporter; actives raise or lower the signal
Procedure, shortened: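 Cells (HepG2, transiently carrying cis-driven reporter units) receive chemical for 24 h before RNA isolation. Reporter cDNA is PCR-amplified, FAM-labelled by primer extension, HpaI-digested and sized on a capillary analyser.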

[9] = target: Hypoxia-inducible factor 1-alpha (Homo sapiens) (UniProt Q16665); test: ATG_HIF1a_CIS: Attagene CIS-FACTORIAL HepG2 Assay for human Hypoxia Inducible Factor 1 (HIF1A) (AID 2282951); conditions: HepG2 Attagene cis-factorial HIF1a reporter transcription; actives raise or lower the signal
Procedure, shortened: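 Cis-element reporter constructs were transiently transfected into HepG2 cells, which were treated for 24 h; reporter RNA was reverse-transcribed, amplified, labelled and resolved by capillary electrophoresis.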

[10] = target: Hepatocyte nuclear factor 6 (Homo sapiens) (UniProt Q9UBC0); test: ATG_HNF6_CIS: Attagene CIS-FACTORIAL HepG2 Assay for human Hepatocyte Nuclear Factor 6 (HNF6) (AID 2282952); conditions: HepG2 Attagene cis-factorial HNF6 reporter transcription; actives raise or lower the signal
Procedure, shortened: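 Transiently transfected HepG2 cells expressing cis-regulated reporter transcription units were exposed to chemical for 24 h in a 24-well format. Reporter transcript abundance was determined by fluorescence capillary electrophoresis.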

[11] = target: Heat shock factor protein 1 (Homo sapiens) (UniProt Q00613); test: ATG_HSE_CIS: Attagene CIS-FACTORIAL HepG2 Assay for human Heat Shock Transcription Factor 1 (HSE) (AID 2282953); conditions: HepG2 HSE cis-reporter, Attagene RNA transcription; actives raise or lower the signal
Procedure, shortened: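 Liver-derived HepG2 cells carry transiently introduced multiple reporter units governed by cis promoters. Reporter RNA measured 24 h post-dose through reverse transcription, PCR amplification, fluorescent labelling and capillary electrophoresis, normalised to DMSO.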

[12] = ATG_MRE_CIS: Attagene CIS-FACTORIAL HepG2 Assay for human Metal Responsive Element (MRE) (AID 2282954); conditions: HepG2 MRE cis-reporter transcription, Attagene multiplex; actives raise or lower the signal
Procedure, shortened: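 Transient MRTU transfection of HepG2 (FuGene 6); 24 h dosing; total RNA → oligo(dT) RT, PCR, 6-FAM primer extension, HpaI cut, CE. Bidirectional fit vs DMSO.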

[13] = ATG_PBREM_CIS: Attagene CIS-FACTORIAL HepG2 Assay for human Phenobarbital-responsive Enhancer Module (PBREM) (AID 2282955); conditions: HepG2 PBREM cis-reporter, Attagene multiplexed transcription; actives raise or lower the signal
Procedure, shortened: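 Multiplexed cis-reporter readout in human hepatoma HepG2 cells; PBREM-regulated transcript quantified after 24 h exposure by fluorescent RT-PCR fragment analysis. Signal changes up or down fitted relative to DMSO.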

[14] = target: Paired box protein Pax-6 (Homo sapiens) (UniProt P26367); test: ATG_Pax6_CIS: Attagene CIS-FACTORIAL HepG2 Assay for human Paired Box 6 (PAX6) (AID 2282956); conditions: HepG2 CIS-FACTORIAL PAX6 reporter transcription, RNA readout; actives raise or lower the signal
Procedure, shortened: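 HepG2 cells transiently transfected with cis-promoter-driven multiplexed reporter units sensing endogenous transcription factor activity; 24 h chemical exposure. Reporter mRNA quantified by RT-PCR, 6-FAM labelling, HpaI digestion and capillary electrophoresis; bidirectional fit versus DMSO baseline.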

[15] = ATG_PXRE_CIS: Attagene CIS-FACTORIAL HepG2 Assay for human Pregnane X Receptor Element (PXRE) (AID 2282957); conditions: HepG2 Attagene CIS-FACTORIAL PXRE reporter, mRNA; actives raise or lower the signal
Procedure, shortened: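 Cis-element reporter mRNA in human hepatoma HepG2 cells is measured 24 h post-dosing by RT-PCR, primer-extension labeling and capillary electrophoresis; gain or loss of signal is fitted relative to DMSO.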

[16] = ATG_Sox_CIS: Attagene CIS-FACTORIAL HepG2 Assay for human SRY-box transcription factor (SOX) (AID 2282960); conditions: HepG2 Attagene cis-factorial SOX reporter, mRNA; actives raise or lower the signal
Procedure, shortened: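 Fluorescence-labelled cDNA fragments from reporter transcripts, sized by CE, give the signal. Cells: HepG2, transiently transfected with cis-regulated reporter units. Exposure 24 h; DMSO negative control; bidirectional curve fitting.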

[17] = ATG_GRE_CIS: Attagene CIS-FACTORIAL HepG2 Assay for human Glucocorticoid Response Elements (GRE) (AID 2282947); conditions: HepG2 GRE cis-reporter, Attagene multiplex mRNA; actives raise or lower the signal
Procedure, shortened: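 Transient MRTU transfection of human HepG2 liver cells; cis-regulated reporters report endogenous factors. 24 h dosing → RNA isolation → RT-PCR → 6-FAM primer extension → HpaI cut → CE fragment analysis. Bidirectional fit, DMSO negative control.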

[18] = ATG_PPRE_CIS: Attagene CIS-FACTORIAL HepG2 Assay for human Peroxisome Proliferator-activated Response Element (PPRE) (AID 2282958); conditions: HepG2 PPRE cis-element reporter, Attagene transcription factor profiling; actives raise or lower the signal
Procedure, shortened: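 DMSO served as negative control and baseline for bidirectional curve fitting. Signal came from PPRE-regulated reporter mRNA in HepG2 cells, measured 24 h post-dosing by RT-PCR, 6-FAM primer extension and capillary electrophoresis.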

[19] = ATG_RORE_CIS: Attagene CIS-FACTORIAL HepG2 Assay for human RAR-related Orphan Receptor Element (RORE) (AID 2282959); conditions: HepG2 Attagene cis-factorial RORE reporter, mRNA; actives raise or lower the signal
Procedure, shortened: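 Transfect HepG2 with MRTUs; treat 24 h; extract RNA; RT with oligo(dT); PCR with reporter-specific primers; 6-FAM primer extension; HpaI digest 2 h at 37 C; capillary electrophoresis. Fit vs DMSO, bidirectional.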

[20] = target: Bile acid receptor (Homo sapiens) (UniProt Q96RI1); test: ATG_IR1_CIS: Attagene CIS-FACTORIAL HepG2 Assay for human Nuclear Receptor Subfamily 1 Group H Member 4 (NR1H4), IR1 submotif (AID 2282946); conditions: IR1 reporter transcription, actives raise or lower the signal
Procedure, shortened: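 Cells (human HepG2) carry transiently transfected cis-promoter reporter transcription units. Compounds are incubated 24 h, total RNA is reverse-transcribed and amplified, and labelled fragments are resolved by capillary electrophoresis. Curves use DMSO as baseline.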

Measured: AC50

Chain of Paired box protein Pax-6 (Homo sapiens) (P26367 whole entry, looked up): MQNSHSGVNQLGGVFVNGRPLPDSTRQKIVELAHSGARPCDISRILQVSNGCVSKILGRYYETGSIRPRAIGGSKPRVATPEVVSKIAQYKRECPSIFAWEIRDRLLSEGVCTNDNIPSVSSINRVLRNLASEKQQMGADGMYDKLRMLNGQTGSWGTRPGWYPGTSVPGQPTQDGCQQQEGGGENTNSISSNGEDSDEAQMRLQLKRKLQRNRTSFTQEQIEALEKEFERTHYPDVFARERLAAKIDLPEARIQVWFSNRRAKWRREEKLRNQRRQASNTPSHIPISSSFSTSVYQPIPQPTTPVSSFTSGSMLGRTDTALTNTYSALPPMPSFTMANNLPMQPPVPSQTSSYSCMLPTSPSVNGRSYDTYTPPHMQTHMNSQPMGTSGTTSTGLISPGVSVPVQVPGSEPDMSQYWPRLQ
Chain of Hypoxia-inducible factor 1-alpha (Homo sapiens) (Q16665 whole entry, looked up): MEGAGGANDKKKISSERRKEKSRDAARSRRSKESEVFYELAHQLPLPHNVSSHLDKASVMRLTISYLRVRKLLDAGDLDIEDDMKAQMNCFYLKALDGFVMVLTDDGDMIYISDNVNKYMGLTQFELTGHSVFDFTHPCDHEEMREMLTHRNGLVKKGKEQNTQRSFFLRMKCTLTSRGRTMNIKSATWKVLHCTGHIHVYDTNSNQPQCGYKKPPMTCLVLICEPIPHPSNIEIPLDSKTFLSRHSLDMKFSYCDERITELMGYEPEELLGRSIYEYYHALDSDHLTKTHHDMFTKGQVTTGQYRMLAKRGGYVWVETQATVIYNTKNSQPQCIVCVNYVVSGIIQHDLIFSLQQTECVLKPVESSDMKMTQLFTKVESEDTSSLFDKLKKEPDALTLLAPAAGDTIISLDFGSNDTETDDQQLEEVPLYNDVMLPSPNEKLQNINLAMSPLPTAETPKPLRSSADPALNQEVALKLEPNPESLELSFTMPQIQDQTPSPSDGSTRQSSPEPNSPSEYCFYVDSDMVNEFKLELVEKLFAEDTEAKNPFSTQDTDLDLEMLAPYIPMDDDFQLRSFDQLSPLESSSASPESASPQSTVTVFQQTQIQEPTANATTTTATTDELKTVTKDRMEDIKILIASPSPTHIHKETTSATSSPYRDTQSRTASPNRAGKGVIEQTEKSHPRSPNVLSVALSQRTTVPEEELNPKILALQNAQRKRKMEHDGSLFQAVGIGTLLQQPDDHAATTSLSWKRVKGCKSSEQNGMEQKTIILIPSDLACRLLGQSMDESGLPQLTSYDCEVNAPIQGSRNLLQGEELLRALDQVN
Chain of Hepatocyte nuclear factor 6 (Homo sapiens) (Q9UBC0 whole entry, looked up): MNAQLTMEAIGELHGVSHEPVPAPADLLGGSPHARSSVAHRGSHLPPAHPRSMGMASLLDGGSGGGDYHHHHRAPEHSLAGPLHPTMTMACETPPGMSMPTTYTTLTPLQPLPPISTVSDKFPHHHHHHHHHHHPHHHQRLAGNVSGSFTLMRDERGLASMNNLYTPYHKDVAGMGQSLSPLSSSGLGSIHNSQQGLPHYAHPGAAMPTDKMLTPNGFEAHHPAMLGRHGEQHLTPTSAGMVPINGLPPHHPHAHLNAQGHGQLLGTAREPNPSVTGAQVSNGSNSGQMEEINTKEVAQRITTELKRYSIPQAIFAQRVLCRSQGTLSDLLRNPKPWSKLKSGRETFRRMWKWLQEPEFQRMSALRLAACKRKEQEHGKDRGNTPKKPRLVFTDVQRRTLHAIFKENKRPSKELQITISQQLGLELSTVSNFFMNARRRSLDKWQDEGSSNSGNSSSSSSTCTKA
Chain of Heat shock factor protein 1 (Homo sapiens) (Q00613 whole entry, looked up): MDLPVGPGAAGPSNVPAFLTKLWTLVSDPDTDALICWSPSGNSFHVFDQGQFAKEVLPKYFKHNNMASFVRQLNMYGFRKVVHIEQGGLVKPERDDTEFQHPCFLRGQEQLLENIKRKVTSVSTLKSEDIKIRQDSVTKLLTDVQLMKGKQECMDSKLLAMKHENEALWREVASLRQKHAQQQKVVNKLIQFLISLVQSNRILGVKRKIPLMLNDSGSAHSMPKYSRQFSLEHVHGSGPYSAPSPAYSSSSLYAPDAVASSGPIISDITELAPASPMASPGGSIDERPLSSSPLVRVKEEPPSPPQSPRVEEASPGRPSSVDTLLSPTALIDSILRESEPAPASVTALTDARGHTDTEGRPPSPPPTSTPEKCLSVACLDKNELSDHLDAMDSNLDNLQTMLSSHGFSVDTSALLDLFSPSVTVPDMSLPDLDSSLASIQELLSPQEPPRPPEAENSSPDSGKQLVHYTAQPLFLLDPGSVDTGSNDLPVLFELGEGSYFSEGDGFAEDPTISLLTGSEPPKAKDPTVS
Chain of Hepatocyte nuclear factor 3-beta (Homo sapiens) (Q9Y261 whole entry, looked up): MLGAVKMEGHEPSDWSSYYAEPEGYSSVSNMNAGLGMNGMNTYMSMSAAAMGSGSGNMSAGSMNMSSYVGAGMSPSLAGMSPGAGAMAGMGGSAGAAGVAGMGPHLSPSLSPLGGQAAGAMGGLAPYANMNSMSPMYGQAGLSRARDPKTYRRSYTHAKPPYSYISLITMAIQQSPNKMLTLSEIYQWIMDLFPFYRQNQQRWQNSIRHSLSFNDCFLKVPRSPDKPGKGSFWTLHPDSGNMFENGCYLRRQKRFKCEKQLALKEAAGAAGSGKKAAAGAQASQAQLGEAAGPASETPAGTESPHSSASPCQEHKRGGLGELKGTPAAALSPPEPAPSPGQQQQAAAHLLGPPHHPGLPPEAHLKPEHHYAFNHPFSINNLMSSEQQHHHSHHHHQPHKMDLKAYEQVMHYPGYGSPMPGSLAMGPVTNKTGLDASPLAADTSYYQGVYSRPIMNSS
Chain of Bile acid receptor (Homo sapiens) (Q96RI1 whole entry, looked up, the tested form may be a part): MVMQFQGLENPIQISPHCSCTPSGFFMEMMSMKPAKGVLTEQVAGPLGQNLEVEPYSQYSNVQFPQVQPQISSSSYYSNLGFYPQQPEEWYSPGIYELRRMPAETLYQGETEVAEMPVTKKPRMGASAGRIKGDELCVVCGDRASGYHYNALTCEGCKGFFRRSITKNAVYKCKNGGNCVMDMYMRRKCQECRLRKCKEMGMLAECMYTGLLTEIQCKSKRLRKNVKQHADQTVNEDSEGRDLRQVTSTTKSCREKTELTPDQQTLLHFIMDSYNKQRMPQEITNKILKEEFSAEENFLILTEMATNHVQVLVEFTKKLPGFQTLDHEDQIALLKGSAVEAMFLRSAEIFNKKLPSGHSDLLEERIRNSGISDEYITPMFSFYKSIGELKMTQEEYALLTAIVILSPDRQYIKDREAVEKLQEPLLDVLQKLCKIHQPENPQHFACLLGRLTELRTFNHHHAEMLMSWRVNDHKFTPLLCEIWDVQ

NC(=O)O
not listed: [17] | [18] | [19] | [20]
inactive: all other assays above

CCc1ccccc1N
active: [15] 68.3 µM
not listed: [8] | [19] | [20]
inactive: all other assays above

CCCCCCCCC(=O)NCc1ccc(O)c(OC)c1
active: [11] 125 µM | [12] 131 µM | [15] 26.2 µM
not listed: [9] | [20]
inactive: all other assays above

CCOP(=S)(OCC)Oc1ccc(S(C)=O)cc1 (stereo not given)
active: [15] 15.9 µM
not listed: [12] | [17] | [20]
inactive: all other assays above

C=CC(=O)N(C)C
not listed: [5] | [13]
inactive: all other assays above

NNC(=S)NN
not listed: [6] | [8] | [13] | [15] | [17] | [20]
inactive: all other assays above

OCC(O)CCl (stereo not given)
not listed: [6] | [20]
inactive: all other assays above

Cl/C=C/Cl
not listed: [6] | [13] | [18] | [20]
inactive: all other assays above

O=C(O)C(Cl)(Cl)Cl
not listed: [6] | [15] | [17] | [19] | [20]
inactive: all other assays above

COc1ccc(C=O)cc1
not listed: [6] | [20]
inactive: all other assays above

CCCCCCCCSC(=O)Oc1cc(Cl)nnc1-c1ccccc1
active: [1] 162 µM | [3] 141 µM | [4] 149 µM | [14] 146 µM
not listed: [6] | [13] | [15] | [17] | [20]
inactive: all other assays above

CC12CC1(C)C(=O)N(c1cc(Cl)cc(Cl)c1)C2=O (stereo not given)
inactive: [1] | [2] | [3] | [4] | [5] | [17] | [7] | [8] | [9] | [10] | [11] | [13] | [14] | [18] | [19] | [16]
active: [13] 11.1 µM | [15] 4.87 µM [middle of 4 runs]

CCCCC(CC)CO[N+](=O)[O-] (stereo not given)
active: [9] 4.37 µM | [10] 151 µM | [19] 99.5 µM
not listed: [8] | [12] | [13] | [15] | [20]
inactive: all other assays above

ClCC(Cl)CCl
not listed: [6] | [18] | [20]
inactive: all other assays above

O=Cc1cccc(Oc2ccccc2)c1
not listed: [12] | [19] | [20]
inactive: all other assays above

C=CCc1ccc(OC)cc1
not listed: [15] | [17] | [19] | [20]
inactive: all other assays above
